Compounds without any hit were thinned out: in the full panel of roughly 83,000, 20% have a hit.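 For each line, cells grew in 96-well plates with the test compound present at a single concentration for 48 hours.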 Unmarked numbers belong to inactive results. The source made the active and inactive calls. Rule for the calls: active = growth percent below 10; inactive = the rest.
Assays:
Assay in all cases: NCI-60 one-dose screen, 48 h (100 = growth as untreated, 0 = no growth, -100 = all killed)
Settings in all cases: 10 µM
[1] = tested on: NCI-H23 lung
[2] = tested on: NCI-H226 lung
[3] = tested on: NCI-H322M lung
[4] = tested on: HOP-62 NSCLC
[5] = tested on: NCI-H460 lung
[6] = tested on: HOP-92 NSCLC
[7] = tested on: NCI-H522 lung
[8] = tested on: A549/ATCC NSCLC
[9] = tested on: 786-0 renal
[10] = tested on: DU-145 prostate
[11] = tested on: K-562 leukemia
[12] = tested on: MALME-3M melanoma
[13] = tested on: MDA-MB-231 breast
[14] = tested on: SF-268 CNS
[15] = tested on: SF-295 CNS
[16] = tested on: SF-539 CNS
[17] = tested on: UACC-257 melanoma
[18] = tested on: M14 melanoma
[19] = tested on: RXF 393 renal
[20] = tested on: COLO 205 colon

SMILES | growth [1] | growth [2] | growth [3] | growth [4] | growth [5] | growth [6] | growth [7] | growth [8] | growth [9] | growth [10] | growth [11] | growth [12] | growth [13] | growth [14] | growth [15] | growth [16] | growth [17] | growth [18] | growth [19] | growth [20]
O=c1[nH]c(=O)n(C2C[C@@H](O)[C@@H](CO)O2)cc1F (stereo partly specified) | 15.9% | 50.4% | 57.6% | 27.7% | 6.58% (active) | 38.9% | 20.1% | 22.2% | 8.75% (active) | 37% | 9.63% (active) | 52.7% | 62.1% | 24.1% | 8.65% (active) | 5.71% (active) | 67.8% | -6.77% (active) |  | 
CCOC(=O)c1ccc(NC(=O)Nc2nncs2)cc1 | 21.9% | -21.3% (active) | 43.2% | 26.4% | 7.58% (active) | 58.2% | 7.15% (active) | 19.4% | 35.4% | -18% (active) | 7.79% (active) | 22.2% | 14.8% | 29.3% | -39.9% (active) | 14.6% | 67.9% | 4.02% (active) | -15.2% (active) | 
Fc1ccc2[nH]c3c(NCCCN4CCOCC4)ncnc3c2c1 | 83.2% | 62.2% | 53.6% | 32.7% | 54% | 63.9% | 58.1% | 54.5% | 24.1% | 79.2% | 73.9% | 61.5% | 55.6% | 61.5% | 39% | 65% | 107% | 85.3% | 60.8% | 
CCN(CC)c1ccc(/C=C/C2=[N+](C)c3ccccc3C2(C)C)c(C)c1 | 11.1% | 17.7% | 27.6% | 5.39% (active) | 2.94% (active) | -19.5% (active) | -14.4% (active) | 9.85% (active) | 13.1% | 20.3% | 6.13% (active) | -33.4% (active) | -1.06% (active) | 22.7% | 4.27% (active) | 18% | -15.9% (active) | 10.5% | 29.5% | 
COC(=O)[C@]12CC[C@@H](C)[C@H](C)[C@@H]1C1=CC[C@@H]3[C@@]4(C)C/C(=N\O)[C@H](O)[C@@]5(C)COC(=C45)C[C@@]3(C)[C@]1(C)CC2 | -75.7% (active) | -76.7% (active) | -77.2% (active) | -96.7% (active) | -76.5% (active) | -79% (active) | -84.7% (active) | -90.6% (active) | -81% (active) | -94.8% (active) | -58.4% (active) | -71.1% (active) | -59.3% (active) | -78.6% (active) | -88.5% (active) | -75.2% (active) | -90.5% (active) | -82.3% (active) | -73.4% (active) | 
NC(=O)c1ccc(Br)o1 | 95.1% | 104% | 104% | 91.7% | 109% | 114% | 88.3% | 109% | 96.8% | 109% | 105% | 109% | 101% | 101% | 97.4% | 96.5% | 114% | 108% | 112% | 
O=C1/C(=C/c2cccs2)CCC/C1=C\c1cccs1 | 81.5% | 80.9% | 85.3% | 96.7% | 92.1% | 66% | 76.7% | 88.4% | 108% | 92.9% | 94.8% |  |  | 96.2% | 104% | 100% | 96.9% | 87.5% | 91.9% | 117%
CC(=O)n1nc(C(=O)OC(C)(C)C)c2cc(F)c(F)cc21 | 101% | 105% | 102% | 99% | 102% | 83% | 83.2% | 95.9% | 97.5% | 102% | 110% | 98.7% | 94% | 101% | 101% | 104% | 113% | 90.9% | 126% | 
CCOC(=O)CSC(=S)SCC(=O)OCC | 110% | 106% | 118% | 105% | 107% | 108% | 67.7% | 99% | 103% | 107% | 95.6% | 98% | 118% | 113% | 103% | 94.1% | 82.8% | 97.9% | 109% | 
CCCCc1ccc(NC(=O)N(CCCl)N=O)cc1 | 109% | 91.2% | 96.8% | 90.8% | 102% | 105% | 97% | 102% | 94.2% | 106% | 88.1% | 101% | 107% | 79.3% | 73.9% | 82.2% | 103% | 99.2% | 93.4% | 
O=C/C=C/c1ccc([N+](=O)[O-])cc1Cl | 94% | 108% | 89.1% | 99.9% | 112% | 95.1% | 89.5% | 98.7% | 105% | 99.9% | 63.7% | 95.1% | 122% | 93.1% | 107% | 96.8% | 91.6% | 90.8% | 107% | 
Nc1ccn([C@@H]2O[C@H](COP(=O)(O)O[C@@H]3C[C@H](n4cc(F)c(=O)[nH]c4=O)O[C@@H]3COP(=O)(O)O[C@@H]3C[C@H](n4cc(F)c(=O)[nH]c4=O)O[C@@H]3COP(=O)(O)O[C@@H]3C[C@H](n4cc(F)c(=O)[nH]c4=O)O[C@@H]3COP(=O)(O)O[C@@H]3C[C@H](n4cc(F)c(=O)[nH]c4=O)O[C@@H]3COP(=O)(O)O[C@@H]3C[C@H](n4cc(F)c(=O)[nH]c4=O)O[C@@H]3COP(=O)(O)O[C@@H]3C[C@H](n4cc(F)c(=O)[nH]c4=O)O[C@@H]3COP(=O)(O)O[C@@H]3C[C@H](n4cc(F)c(=O)[nH]c4=O)O[C@@H]3COP(=O)(O)O[C@@H]3C[C@H](n4cc(F)c(=O)[nH]c4=O)O[C@@H]3COP(=O)(O)O[C@@H]3C[C@H](n4cc(F)c(=O)[nH]c4=O)O[C@@H]3COP(=O)(O)O[C@@H]3C[C@H](n4cc(F)c(=O)[nH]c4=O)O[C@@H]3COP(=O)(O)OCCOCCOCCOCCOCCOCCO)[C@H](O)C2O)c(=O)n1 (stereo partly specified) | 33.2% | 72.7% | 83.5% | 30% | 6.31% (active) | 71% | 45% | 11.7% | 28.2% | 41.6% | 53.8% | 64% | 91.4% | 36.8% | 1.32% (active) | 10.2% | 44.7% | 9.25% (active) | 63.9% | 
CCN(CC)CCOC(=O)c1ccc(NC(=O)Nc2cccc(Cl)c2)cc1 | 95.8% | 99.6% | 103% | 93.4% | 108% | 85.1% | 86.7% | 91.4% | 95.5% | 105% | 91.1% | 97.6% | 93.7% | 97.3% | 93% | 98.7% | 91% | 103% | 99.4% | 
NS(=O)(=O)c1ccc(N2N=C(c3ccc(-c4ccccc4)cc3)CC2c2ccc(Cl)cc2)cc1 (stereo unspecified) | 85.9% | 81% | 87.6% | 90.8% | 70.1% | 78.4% | 75.1% | 64.1% | 95.9% | 96.6% | 71.2% | 106% | 86.9% | 83.5% | 88.4% | 93.9% | 92.4% |  | 73.4% | 
Cc1ccc2c(c1)-c1cc(C)nn1-c1ccc(C#N)cc1O2 | 78.2% | 75.4% | 81.5% |  | 60.5% | 69.1% | 15.2% | 51.6% | 86.4% | 98.7% | 19.7% | 76.1% | 61% | 74.4% | 67.2% | 69.1% | 78.4% | 40% | 65% | 66.3%
O=C1/C(=C/c2ccc(O)cc2O)N=C2SCCCN12 | 95.2% | 106% | 97.8% | 85.4% | 110% | 108% | 92.3% | 92.1% | 81.9% | 104% | 92.5% | 101% | 104% | 96.9% | 96.3% | 93.7% | 102% | 100% | 102% | 

Source: PubChem BioAssay (NCI)
